# Assay results from PubChem BioAssay.
# Active and inactive are the calls of the source.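 How the source made its calls: active means luciferase signal above three times the same-plate solvent-only control wells; inactive means the rest.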
# Test system: not listed separately
# Test: EMT-state selective cytotoxicity in co-culture – imaging, PC-3E GFP, TEM4-18 mCherry, primary screen (AID 1345086);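 further: cells exposed to compound for 72 h before imaging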
# Settings: PC-3E GFP / TEM4-18 mCherry co-culture, imaging cell counts; measured here: mesenchymal TEM4-18 mCherry cell survival; at 1 µM
row,Compound,normalised cell number
1,C/C1=C/CC(C)(C)/C=C/C/C(C)=C/CC1,1.01
2,COc1cc(O)c(C(=O)/C=C/c2ccc(O)c(OC)c2)c(OC)c1,1.02
3,CC(=O)O[C@@H]1CC2C(C)(C)[C@H](O)C=C[C@]2(C)C2CC[C@@]3(C)[C@H](c4ccoc4)OC(=O)C4OC43[C@@]21C (stereo not given in full),1.19
4,CC1(C)C(=O)C=C[C@@]2(C)C1CC(=O)[C@]1(C)C2CC[C@@]2(C)[C@H](c3ccoc3)OC(=O)[C@H]3O[C@]321 (stereo not given in full),1.21
5,COc1ccc(-c2coc3c(O)c(O)c(OC)cc3c2=O)cc1,1.09
6,C=C[C@@H](C1=CC(=O)C(OC)=C(OC)C1=O)c1ccccc1,1.04
7,CC(=O)Oc1cc2c(c(C)c1OC(C)=O)CC=C1[C@@]2(C)CC[C@@]2(C)C3C[C@](C)(C(=O)O)CC[C@]3(C)CC[C@]12C (stereo not given in full),0.62
8,COc1ccc2oc3ccccc3c(=O)c2c1,1.14
9,C=CCCCCCCCCCCCc1ccco1,1.01
10,C#CCCCCCCCCCCCc1ccco1,0.98
11,COc1cc(OC)c2c(=O)c(O)c(-c3ccc(OC)c(OC)c3)oc2c1,1.02
12,O=C(/C=C/c1ccc(O)cc1)c1ccccc1O,0.94
13,O=C(/C=C/c1ccccc1)c1ccc(O)cc1O,1
14,CC(C)(N=NC(C)(C)C(=N)N)C(=N)N,1.22
15,O=c1cc(-c2ccccc2O)oc2cc(O)ccc12,0.97
16,CC[C@@H](C(=O)[C@@H](C)[C@@H](O)[C@H](C)[C@@H]1O[C@@H]([C@@H](CC)C(=O)O)CC[C@@H]1C)[C@H]1OC2(C=C[C@@H](O)[C@]3(CC[C@@](C)([C@H]4CC[C@](O)(CC)[C@H](C)O4)O3)O2)[C@H](C)C[C@@H]1C (stereo not given in full),0.36
17,CN(C)CC(=O)OC[C@@H](O)[C@@H](O)[C@H](O)[C@@H](O)C(=O)O,1.1
18,CNc1ccccc1C(=O)N1CCc2c([nH]c3ccccc23)C1=O,0.96
19,CC(=O)O[C@@H]1CC[C@@]2(C)C(CC[C@]3(C)C2CC=C2C4CC(C)(C)CC[C@]4(C(=O)O)CC[C@]23C)C1(C)C (stereo not given in full),0.87
20,CC(=O)Oc1ccc2c(c1C(C)C)CCC1C(C)(C)CCC[C@]21C (stereo not given in full),0.86

row,Compound,normalised cell number
1,COc1ccc2c(c1)O[C@H]1c3ccc(OC)cc3OC[C@@H]21,1.07
2,O=c1cc(-c2ccc(O)cc2)oc2ccc(O)cc12,0.97
3,C=C[C@@]1(C)CC(=O)[C@@]2(O)[C@](C)(O1)[C@@H](O)[C@@H](O)C1C(C)(C)CC[C@H](O)[C@@]12C (stereo not given in full),1.05
4,C[C@@H]1O[C@@H](O[C@H]2[C@H](Oc3cc(O)c4c(=O)cc(-c5ccc(O)cc5)oc4c3)O[C@H](CO)[C@@H](O)[C@@H]2O)[C@H](O)[C@H](O)[C@H]1O,0.89
5,CC(=O)O[C@H]1C[C@@H](O)C(C)(C)C2C[C@@H](OC(C)=O)[C@]3(C)C(CC[C@@]4(C)[C@H](c5ccoc5)OC(=O)C5OC543)[C@]21C (stereo not given in full),0.7
6,CC1(C)CC[C@]2(C(=O)O)CC[C@]3(C)C(=CCC4[C@@]5(C)CC[C@@H](O)C(C)(C)C5CC[C@]43C)C2C1 (stereo not given in full),0.95
7,COc1cc2oc3cc(OC)c(OC)c(CC=C(C)C)c3c(=O)c2c(O)c1CC=C(C)C,0.97
8,COc1ccc([C@@H](C)C(=O)c2ccc(O)cc2O)cc1,1.05
9,COc1cc2c(cc1OC)-c1c(oc3cc(O)cc(O)c3c1=O)CO2,1.09
10,O=C(O)/C=C/C=C/c1ccc2c(c1)OCO2,1.03
11,COc1cc(OC)c(C(C)=O)c(O)c1C,0.94
12,CC(CCC(=O)O)[C@H]1CCC2C3C[C@H](O)[C@@H]4C[C@H](O)CC[C@]4(C)C3CC[C@@]21C (stereo not given in full),1.03
13,O=c1ccn([C@@H]2O[C@H](COP(=O)(O)OP(=O)(O)OP(=O)(O)O)[C@@H](O)[C@H]2O)c(=O)[nH]1,1.1
14,C[C@]12CCC3c4ccc(OC(=O)c5ccccc5)cc4CCC3C1CCC2=O (stereo not given in full),1.05
15,CC(C)c1ccc2c(c1)CCC1C(C)(C(N)=O)CCCC21C (stereo not given),1.27
16,C=CCS(=O)C[C@H](N)C(=O)O (stereo not given in full),0.98
17,CCCc1cc(OC)c2c(c1)OCO2,0.98
18,COc1ccc(-c2oc3cc(OC)c(OC)c(OC)c3c(=O)c2OC)cc1OC,1.08
19,COc1ccc2c(c1)OCC(Cc1ccc(O)c(OC)c1)C2=O (stereo not given),0.96
20,COC1=CC(=O)C(O)=C/C1=C\C=C\c1ccccc1,1.06

# Molecular target: Mitogen-activated protein kinase 7 (Homo sapiens) (UniProt Q13164)
# Test: Gal4-ERK5 driven luciferase induction – cell-based, HTS, primary screen (AID 1508626);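 further: luciferase driven by Gal4-ERK5 fusion binding five Gal4 sites before minimal TATA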
# Settings: HeLa Gal4-ERK5 transactivation, 18 h, at 5 µM, stronger effect = higher value
# Chain of Mitogen-activated protein kinase 7 (Homo sapiens) (Q13164 whole entry, looked up, the tested form may be a part): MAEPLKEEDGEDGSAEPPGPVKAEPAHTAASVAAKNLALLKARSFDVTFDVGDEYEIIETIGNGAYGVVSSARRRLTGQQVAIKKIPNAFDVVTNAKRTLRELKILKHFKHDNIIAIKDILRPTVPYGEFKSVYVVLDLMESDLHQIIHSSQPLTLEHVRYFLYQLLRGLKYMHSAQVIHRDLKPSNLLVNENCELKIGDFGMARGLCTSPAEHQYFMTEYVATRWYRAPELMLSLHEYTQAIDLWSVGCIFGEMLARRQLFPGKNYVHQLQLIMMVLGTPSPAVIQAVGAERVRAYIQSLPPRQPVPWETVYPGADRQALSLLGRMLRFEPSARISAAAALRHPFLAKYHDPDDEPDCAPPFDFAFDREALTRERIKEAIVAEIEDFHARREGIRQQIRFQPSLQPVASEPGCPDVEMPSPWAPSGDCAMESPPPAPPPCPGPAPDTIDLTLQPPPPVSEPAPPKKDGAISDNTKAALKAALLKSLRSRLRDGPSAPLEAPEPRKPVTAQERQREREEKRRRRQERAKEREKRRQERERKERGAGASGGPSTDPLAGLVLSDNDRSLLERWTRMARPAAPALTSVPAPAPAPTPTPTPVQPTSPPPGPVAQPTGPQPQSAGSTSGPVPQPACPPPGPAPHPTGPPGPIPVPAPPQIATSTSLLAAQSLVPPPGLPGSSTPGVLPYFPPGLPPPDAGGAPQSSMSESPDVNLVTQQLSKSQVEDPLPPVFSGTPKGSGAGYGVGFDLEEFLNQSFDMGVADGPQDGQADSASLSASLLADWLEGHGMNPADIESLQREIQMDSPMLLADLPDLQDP
row,Compound,luciferase signal
1,C/C1=C/CC(C)(C)/C=C/C/C(C)=C/CC1,60 AU (inactive)
2,COc1cc(O)c(C(=O)/C=C/c2ccc(O)c(OC)c2)c(OC)c1,60 AU (inactive)
3,CC(=O)O[C@@H]1CC2C(C)(C)[C@H](O)C=C[C@]2(C)C2CC[C@@]3(C)[C@H](c4ccoc4)OC(=O)C4OC43[C@@]21C (stereo not given in full),56 AU (inactive)
4,CC1(C)C(=O)C=C[C@@]2(C)C1CC(=O)[C@]1(C)C2CC[C@@]2(C)[C@H](c3ccoc3)OC(=O)[C@H]3O[C@]321 (stereo not given in full),16 AU (inactive)
5,COc1ccc(-c2coc3c(O)c(O)c(OC)cc3c2=O)cc1,88 AU (inactive)
6,C=C[C@@H](C1=CC(=O)C(OC)=C(OC)C1=O)c1ccccc1,136 AU (inactive)
7,CC(=O)Oc1cc2c(c(C)c1OC(C)=O)CC=C1[C@@]2(C)CC[C@@]2(C)C3C[C@](C)(C(=O)O)CC[C@]3(C)CC[C@]12C (stereo not given in full),48 AU (inactive)
8,COc1ccc2oc3ccccc3c(=O)c2c1,88 AU (inactive)
9,C=CCCCCCCCCCCCc1ccco1,112 AU (inactive)
10,C#CCCCCCCCCCCCc1ccco1,148 AU (inactive)
11,COc1cc(OC)c2c(=O)c(O)c(-c3ccc(OC)c(OC)c3)oc2c1,64 AU (inactive)
12,O=C(/C=C/c1ccc(O)cc1)c1ccccc1O,96 AU (inactive)
13,O=C(/C=C/c1ccccc1)c1ccc(O)cc1O,52 AU (inactive)
14,CC(C)(N=NC(C)(C)C(=N)N)C(=N)N,20 AU (inactive)
15,O=c1cc(-c2ccccc2O)oc2cc(O)ccc12,112 AU (inactive)
16,CC[C@@H](C(=O)[C@@H](C)[C@@H](O)[C@H](C)[C@@H]1O[C@@H]([C@@H](CC)C(=O)O)CC[C@@H]1C)[C@H]1OC2(C=C[C@@H](O)[C@]3(CC[C@@](C)([C@H]4CC[C@](O)(CC)[C@H](C)O4)O3)O2)[C@H](C)C[C@@H]1C (stereo not given in full),36 AU (inactive)
17,CN(C)CC(=O)OC[C@@H](O)[C@@H](O)[C@H](O)[C@@H](O)C(=O)O,36 AU (inactive)
18,CNc1ccccc1C(=O)N1CCc2c([nH]c3ccccc23)C1=O,56 AU (inactive)
19,CC(=O)O[C@@H]1CC[C@@]2(C)C(CC[C@]3(C)C2CC=C2C4CC(C)(C)CC[C@]4(C(=O)O)CC[C@]23C)C1(C)C (stereo not given in full),44 AU (inactive)
20,CC(=O)Oc1ccc2c(c1C(C)C)CCC1C(C)(C)CCC[C@]21C (stereo not given in full),20 AU (inactive)

row,Compound,luciferase signal
1,COc1ccc2c(c1)O[C@H]1c3ccc(OC)cc3OC[C@@H]21,68 AU (inactive)
2,O=c1cc(-c2ccc(O)cc2)oc2ccc(O)cc12,52 AU (inactive)
3,C=C[C@@]1(C)CC(=O)[C@@]2(O)[C@](C)(O1)[C@@H](O)[C@@H](O)C1C(C)(C)CC[C@H](O)[C@@]12C (stereo not given in full),80 AU (inactive)
4,C[C@@H]1O[C@@H](O[C@H]2[C@H](Oc3cc(O)c4c(=O)cc(-c5ccc(O)cc5)oc4c3)O[C@H](CO)[C@@H](O)[C@@H]2O)[C@H](O)[C@H](O)[C@H]1O,56 AU (inactive)
5,CC(=O)O[C@H]1C[C@@H](O)C(C)(C)C2C[C@@H](OC(C)=O)[C@]3(C)C(CC[C@@]4(C)[C@H](c5ccoc5)OC(=O)C5OC543)[C@]21C (stereo not given in full),40 AU (inactive)
6,CC1(C)CC[C@]2(C(=O)O)CC[C@]3(C)C(=CCC4[C@@]5(C)CC[C@@H](O)C(C)(C)C5CC[C@]43C)C2C1 (stereo not given in full),16 AU (inactive)
7,COc1cc2oc3cc(OC)c(OC)c(CC=C(C)C)c3c(=O)c2c(O)c1CC=C(C)C,72 AU (inactive)
8,COc1ccc([C@@H](C)C(=O)c2ccc(O)cc2O)cc1,20 AU (inactive)
9,COc1cc2c(cc1OC)-c1c(oc3cc(O)cc(O)c3c1=O)CO2,16 AU (inactive)
10,O=C(O)/C=C/C=C/c1ccc2c(c1)OCO2,24 AU (inactive)
11,COc1cc(OC)c(C(C)=O)c(O)c1C,32 AU (inactive)
12,CC(CCC(=O)O)[C@H]1CCC2C3C[C@H](O)[C@@H]4C[C@H](O)CC[C@]4(C)C3CC[C@@]21C (stereo not given in full),60 AU (inactive)
13,O=c1ccn([C@@H]2O[C@H](COP(=O)(O)OP(=O)(O)OP(=O)(O)O)[C@@H](O)[C@H]2O)c(=O)[nH]1,36 AU (inactive)
14,C[C@]12CCC3c4ccc(OC(=O)c5ccccc5)cc4CCC3C1CCC2=O (stereo not given in full),40 AU (inactive)
15,CC(C)c1ccc2c(c1)CCC1C(C)(C(N)=O)CCCC21C (stereo not given),64 AU (inactive)
16,C=CCS(=O)C[C@H](N)C(=O)O (stereo not given in full),128 AU (inactive)
17,CCCc1cc(OC)c2c(c1)OCO2,216 AU (inactive)
18,COc1ccc(-c2oc3cc(OC)c(OC)c(OC)c3c(=O)c2OC)cc1OC,32 AU (inactive)
19,COc1ccc2c(c1)OCC(Cc1ccc(O)c(OC)c1)C2=O (stereo not given),84 AU (inactive)
20,COC1=CC(=O)C(O)=C/C1=C\C=C\c1ccccc1,12 AU (inactive)
